LRH-1 inv ag: suppresses constitutive activity of human LRH-1 | inhibition, % at 3.6 µM | O00482 | HEK293T StAR-luciferase reporter, LRH-1 transfected, 24 h | 360,000 tested, 0.13% active;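 active means inhibition above the mean inhibition of all tested compounds plus 3 SD, cut at about 73% in these data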
Target sequence (O00482 whole entry, looked up): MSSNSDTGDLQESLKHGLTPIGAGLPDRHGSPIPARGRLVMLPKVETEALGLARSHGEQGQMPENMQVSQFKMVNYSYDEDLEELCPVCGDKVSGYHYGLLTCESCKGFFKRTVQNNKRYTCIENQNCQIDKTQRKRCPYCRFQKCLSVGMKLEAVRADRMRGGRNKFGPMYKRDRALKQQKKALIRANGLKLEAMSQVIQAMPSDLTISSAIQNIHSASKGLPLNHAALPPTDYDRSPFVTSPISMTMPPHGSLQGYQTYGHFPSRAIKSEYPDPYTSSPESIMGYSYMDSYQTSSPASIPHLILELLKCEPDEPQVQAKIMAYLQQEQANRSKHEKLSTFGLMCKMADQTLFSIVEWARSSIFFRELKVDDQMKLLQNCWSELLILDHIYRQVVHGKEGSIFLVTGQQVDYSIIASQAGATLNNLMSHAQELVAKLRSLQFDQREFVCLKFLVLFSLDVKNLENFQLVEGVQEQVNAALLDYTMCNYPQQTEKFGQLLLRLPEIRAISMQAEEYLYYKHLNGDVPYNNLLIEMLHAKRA
SRC3 inh: human NCOA3 inhibition. Q9Y6Q9. HEK293 GAL4-SRC3 luciferase reporter, luminescence. inhibition, % at 3.6 µM. 360,000 tested, 0.17% active. AID 588352;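 active means inhibition above a per-campaign cutoff, the mean of all compounds plus 3 SD, cut at about 60% in these data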;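 further: higher means less SRC3-driven luciferase light from the GAL4 reporter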
SRC1 inh: inhibitors of human steroid receptor coactivator 1 (SRC1); 360,000 tested, 0.12% active; inhibition, % at 3.6 µM; HEK293 GAL4-SRC1 luciferase reporter, luminescence;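 active means inhibition above the campaign mean plus 3 SD, with each screening campaign given its own cutoff, cut at about 60% in these data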
GalR3 antag: blocks the human galanin receptor 3. O60755. HEK293 GalR3-CNG cAMP membrane potential fluorescence; galR3 body fused to GalR1 C-terminus. inhibition, % at 3 µM. 360,000 tested, 0.44% active. AID 651719;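 active means inhibition above the screen-wide average plus 3 SD, cut at about 13% in these data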;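 further: forskolin and galanin both at EC90 stimulate the cells; cAMP rise reported by CNG channel membrane potential dye signal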
NR2F2 inh: NR2F2 (human) inhibition, primary screen; HEK293T NGFI-A luciferase reporter, luminescence; inhibition, % at 8.6 µM; 370,000 tested, 0.7% active;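 active means inhibition above a per-plate cutoff, mean inhibition of test wells between control levels plus 3 SD, cut at about 38% in these data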;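 further: cells cotransfected with COUP-TFII expression vector driving the NGFI-A reporter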
SRC2 inh: inhibits human steroid receptor coactivator 2. Q15596. HEK293 GAL4-SRC2 luciferase reporter, luminescence. inhibition, % at 9 µM. 370,000 tested, 0.17% active;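 active means inhibition above the mean inhibition of all tested compounds plus 3 SD, set per campaign, cut at about 52% in these data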
GalR3 antag conf: GalR3 (human) antagonism, confirmation. inhibition, % at 3 µM. shares compounds with GalR3 antag. AID 652245. 1,600 tested, 59% active. HEK293 GalR3 CNG cAMP biosensor, membrane potential fluorescence; galR3 fused to GalR1 carboxy tail; challenged with forskolin and galanin at EC90;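 active means inhibition above the primary screen's cutoff, the mean inhibition of all screened compounds plus 3 SD, cut at about 13% in these data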
CNG parental: acts as nonspecific agonist in parental HEK-CNG cells | activation, % at 3 µM | HEK293-CNG parental cells, cAMP membrane potential fluorescence; normalised: DMSO wells 0%, forskolin wells 100% | 1,600 tested, 10% active | shares compounds with GalR3 antag; in the data active means activation above about 1.3%
Numbers stand for hits. Shown are actives, neighbours in structure and some others; about 1.1% of the full set was active somewhere.

For Cc1cc(=O)[nH]c(N/N=C/c2ccc(Cl)c([N+](=O)[O-])c2)n1 the results were LRH-1 inv ag inactive, SRC3 inh inactive, SRC1 inh inactive, GalR3 antag 14, NR2F2 inh inactive, SRC2 inh inactive, GalR3 antag conf inactive and CNG parental inactive.
CCSC1=C(C#N)C2(CCCCC2)C2=C(CC(C)(C)CC2=O)N1 was read as LRH-1 inv ag inactive, SRC3 inh inactive, SRC1 inh inactive, GalR3 antag inactive, NR2F2 inh inactive and SRC2 inh inactive.
`CN1CCC(N(C)S(=O)(=O)c2ccc(F)cc2F)CC1` gave LRH-1 inv ag inactive, SRC3 inh inactive, SRC1 inh inactive, GalR3 antag inactive, NR2F2 inh inactive and SRC2 inh inactive.
CCN(CC)S(=O)(=O)c1ccc(Oc2ccccc2OC)cc1 was read as LRH-1 inv ag inactive, SRC3 inh inactive, SRC1 inh inactive, GalR3 antag inactive, NR2F2 inh inactive and SRC2 inh inactive.
O=C(NCC(c1ccco1)N1CCCC1)c1ccccc1Sc1ccc(C(F)(F)F)cc1[N+](=O)[O-] (stereo not drawn) was read as LRH-1 inv ag inactive, SRC3 inh inactive, SRC1 inh inactive, GalR3 antag inactive, NR2F2 inh inactive and SRC2 inh inactive.
Screening CCOc1cc(C(C(=O)NCC2CCCO2)N(C(=O)Cn2nnc3ccccc32)c2ccccc2C(C)=O)ccc1O (stereo not drawn) returned LRH-1 inv ag inactive, SRC3 inh inactive, SRC1 inh inactive, GalR3 antag 15, NR2F2 inh inactive, SRC2 inh inactive, GalR3 antag conf 14 and CNG parental inactive.
COc1ccc(Br)cc1/C(C)=N/NC1=NCCN1 was read as LRH-1 inv ag inactive, SRC3 inh inactive, SRC1 inh inactive, GalR3 antag 85.4, NR2F2 inh inactive, SRC2 inh inactive, GalR3 antag conf 32.4 and CNG parental 2.1.
Screening CCC(C)NC(=O)C1CCN(S(=O)(=O)N2CCOCC2)CC1 (stereo not drawn) returned LRH-1 inv ag inactive, SRC3 inh inactive, SRC1 inh inactive, GalR3 antag inactive, NR2F2 inh inactive and SRC2 inh inactive.
CCCc1cc(=O)[nH]c(SCC(=O)c2c(C)[nH]c3ccccc23)n1 was read as LRH-1 inv ag inactive, SRC3 inh inactive, SRC1 inh inactive, GalR3 antag 16.6, NR2F2 inh inactive, SRC2 inh inactive, GalR3 antag conf inactive and CNG parental 1.7.
CCc1cccc(NC(=O)CN(C)S(=O)(=O)c2cccs2)c1 was read as LRH-1 inv ag inactive, SRC3 inh inactive, SRC1 inh inactive, GalR3 antag 14, NR2F2 inh inactive, SRC2 inh inactive, GalR3 antag conf inactive and CNG parental inactive.
`COc1ccc(-c2nnn3c2Cn2c4ccccc4c(=O)n2[C@@H](C(C)C)C3)cc1` gave NR2F2 inh inactive and SRC2 inh inactive.
O=c1[nH]c2cc(Cl)c([N+](=O)[O-])nc2[nH]1 was read as LRH-1 inv ag inactive, SRC3 inh inactive, SRC1 inh inactive, GalR3 antag 24, NR2F2 inh inactive, SRC2 inh inactive, GalR3 antag conf 24 and CNG parental inactive.
`CC(C)NS(=O)(=O)c1ccc(OCC(=O)Nc2ccc3c(c2)OCO3)c(Cl)c1` gave LRH-1 inv ag inactive, SRC3 inh inactive, SRC1 inh inactive, GalR3 antag inactive, NR2F2 inh inactive and SRC2 inh inactive.
Screening CC(C)CN(C(=O)CN1CCN(S(=O)(=O)c2ccc3ccccc3c2)CC1)c1c(N)n(CC(C)C)c(=O)[nH]c1=O returned LRH-1 inv ag inactive, SRC3 inh inactive, SRC1 inh inactive, GalR3 antag 18, NR2F2 inh inactive, SRC2 inh inactive, GalR3 antag conf inactive and CNG parental inactive.
For CCCCOc1ccc(N(CC(=O)NC2CCCCC2)C(=O)CCC(=O)Nc2ccccn2)cc1 the results were LRH-1 inv ag inactive, SRC3 inh inactive, SRC1 inh inactive, GalR3 antag inactive, NR2F2 inh inactive and SRC2 inh inactive.
`CCOc1ccc(-n2cnc3sc4c(c3c2=O)CCCC4)cc1` gave LRH-1 inv ag inactive, SRC3 inh inactive, SRC1 inh inactive, GalR3 antag inactive, NR2F2 inh inactive and SRC2 inh inactive.
For O=C(O)CCCCCCCCCCP(=O)(c1ccccc1)c1ccccc1 the results were LRH-1 inv ag inactive, SRC3 inh inactive, SRC1 inh inactive, GalR3 antag 13, NR2F2 inh inactive, SRC2 inh inactive, GalR3 antag conf inactive and CNG parental inactive.
`COCCN(C(=O)CCC(=O)Nc1nccs1)C(C(=O)NC(C)(C)C)c1ccc(F)cc1` (stereo not drawn) gave LRH-1 inv ag inactive, SRC3 inh inactive, SRC1 inh inactive, GalR3 antag inactive, NR2F2 inh inactive and SRC2 inh inactive.
Cc1sc2ncnc(NCc3cccs3)c2c1C was read as LRH-1 inv ag inactive, SRC3 inh inactive, SRC1 inh inactive, GalR3 antag 55, NR2F2 inh inactive, SRC2 inh inactive, GalR3 antag conf 58 and CNG parental inactive.
`CC(C)=C1Cc2ccccc2C1=O` gave LRH-1 inv ag inactive, SRC3 inh inactive, SRC1 inh inactive, GalR3 antag 13, NR2F2 inh inactive, SRC2 inh inactive, GalR3 antag conf inactive and CNG parental inactive.
C=CCn1c(COc2ccc(Cl)cc2)nnc1SCC(=O)c1c(N)n(C)c(=O)n(C)c1=O was read as LRH-1 inv ag inactive, SRC3 inh inactive, SRC1 inh inactive, GalR3 antag 15.8, NR2F2 inh inactive, SRC2 inh inactive, GalR3 antag conf inactive and CNG parental inactive.
`CC(=O)c1cc(-c2cccc([N+](=O)[O-])c2)c(=O)n2c1CCC2` gave NR2F2 inh inactive and SRC2 inh inactive.
Screening CCOC(=O)c1csc(-n2nc(C)cc2C(F)(F)F)n1 returned LRH-1 inv ag inactive, SRC3 inh inactive, SRC1 inh inactive, GalR3 antag inactive, NR2F2 inh inactive and SRC2 inh inactive.
Screening O=[N+]([O-])c1c(Nc2ccccc2O)cc(Cl)c2nonc12 returned LRH-1 inv ag inactive, SRC3 inh inactive, SRC1 inh inactive, GalR3 antag 39.8, NR2F2 inh inactive, SRC2 inh inactive, GalR3 antag conf 40.5 and CNG parental inactive.
`O=C(OCc1cccc([N+](=O)[O-])c1)c1cc2ccccc2oc1=O` gave LRH-1 inv ag inactive, SRC3 inh inactive, SRC1 inh inactive, GalR3 antag inactive, NR2F2 inh inactive and SRC2 inh inactive.

Bioassay records: PubChem BioAssay, The Scripps Research Institute Molecular Screening Center
